Inconclusive results are not listed. Activity calls are given as the source filed them. The call rests on the fitted dose curve; in most records, active means well fitted curve in the direction sought with a large enough effect; inconclusive means small, poorly fitted or top-dose-only effect, or another doubt; inactive means no such curve, though single readings can be large or run the other way. Residues, ends and D or L forms follow the SMILES beside them. *: point of attachment. Cbz = O=C(OCc1ccccc1)*
Target: Metallo-beta-lactamase type 2 (Klebsiella pneumoniae) (UniProt C7C422)
Sequence (C7C422 whole entry, looked up): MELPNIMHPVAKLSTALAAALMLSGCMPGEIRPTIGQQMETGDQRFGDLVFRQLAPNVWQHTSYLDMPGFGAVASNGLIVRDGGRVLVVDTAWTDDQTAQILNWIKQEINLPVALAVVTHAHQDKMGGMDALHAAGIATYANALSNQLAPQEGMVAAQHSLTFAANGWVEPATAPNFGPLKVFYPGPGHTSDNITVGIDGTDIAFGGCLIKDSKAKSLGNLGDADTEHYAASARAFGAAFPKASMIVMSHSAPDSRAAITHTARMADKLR
Test: qHTS to identify inhibitors of the New Delhi Metallo-beta-lactamase (NDM): assay validation screen against the NCATS LOPAC Collection (AID 1794843)
Settings: NDM-1 enzyme, nitrocefin hydrolysis, absorbance 485 nm; series mostly up to 38.4 µM; activity change, negative = inhibition: at the top concentration
How it was run: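 Absorbance at 485 nm from nitrocefin turnover (50 uM solution added), read at plateau, gives the read-out. Compounds in DMSO were incubated first with 2 nM final NDM-1 in pH 7.0 HEPES buffer containing 1 uM ZnSO4 and 0.01% Tween20.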
On the % scale 0 is the no-effect control and ±100 the full control effect.

SMILES | activity change, negative = inhibition
NCC(O)(CS(=O)(=O)O)c1ccc(Cl)cc1 (stereo unspecified) | -2.53% (inactive)
Cc1cccc(C)c1OCC(N)C(C)C (stereo unspecified) | 0.867% (inactive)
NC1CCN(O)C1=O (stereo unspecified) | -5.98% (inactive)
O=c1ccc2c(OCCCCc3ccccc3)c3ccoc3cc2o1 | -0.209% (inactive)
OC[C@H]1NC[C@@H](O)[C@@H]1O | -4.2% (inactive)
c1ccc2c(c1)CC(N1CCN(c3cccc4c3OCCO4)CC1)C2 | 0.372% (inactive)
C[N+](C)(C)CC=O | -2.37% (inactive)
CN(C)CCC(c1ccc(Br)cc1)c1ccccn1 (stereo unspecified) | 6.64% (inactive)
Oc1ccc(/C=C/c2ccc(/C=C/c3ccc(O)cc3)c(Br)c2)cc1 | -11.3% (inactive)
CC(/C=C/c1cccc(Oc2ccc(F)cc2)c1)N(O)C(N)=O (stereo unspecified) | -1.62% (inactive)
CO/N=C(\C(=O)N[C@@H]1C(=O)N2C(C(=O)O)=C(CSc3nc(=O)c(O)nn3C)CSC12)c1csc(N)n1 (stereo partly specified) | -1.1% (inactive)
Cc1nc(N=Nc2cc(S(=O)(=O)O)c3cc([N+](=O)[O-])cc(S(=O)(=O)O)c3c2)c(COP(=O)(O)O)c(C=O)c1O | -10.3% (inactive)
COc1ccccc1N1CCN(CCCCNC(=O)c2ccc3ccccc3c2)CC1 | 5.72% (inactive)
O=C(O)C1CCNCC1 | -5.1% (inactive)
CC(C)[C@H](NC(=O)OCc1ccccc1)C(=O)N[C@H](C=O)Cc1ccccc1 (Cbz-Val-Phe-aldehyde) | -4.9% (inactive)
COC(=O)C(N)Cc1ccc(Cl)cc1 (stereo unspecified) | -1.38% (inactive)
CCCOC(=O)c1c(-c2ccccc2)nc(CC)c(C(=O)SCC)c1CCC | -1.3% (inactive)
CCCN(CCc1ccccc1)C1CCc2c(O)cccc2C1 (stereo unspecified) | -6.06% (inactive)

SMILES | activity change, negative = inhibition
CCCC(=O)NCCc1c2n(c3ccc(OC)cc13)CCCc1ccccc1-2 | -3.08% (inactive)
O=[N+]([O-])c1cccc2cn[nH]c12 | 2.37% (inactive)
CC(C)(C)NCC(O)COc1cccc2[nH]c(=O)[nH]c12 (stereo unspecified) | -0.582% (inactive)
CCCCCC(O)CCCC(=O)O (stereo unspecified) | 1.22% (inactive)
Nc1ccc(-c2nc3ccc(-c4nc5ccc(N)cc5[nH]4)cc3[nH]2)cc1 | 0.396% (inactive)
O=c1cc(O)cc(/C=C/c2ccc(O)c(O)c2)o1 | -12.8% (inactive)
CCCn1c(=O)c2c(ncn2C)n(CCC)c1=O | 6.2% (inactive)
COc1cc(CNC(=O)CCCCCCC(C)C)ccc1O | -0.381% (inactive)
O=C(O)c1ccccc1Nc1cccc(OCc2ccc3ccccc3n2)c1 | 0.94% (inactive)
O=c1[nH]c(=O)c2nc3ccccc3nc2[nH]1 | 0.495% (inactive)
C#CC(N)CCC(=O)O (stereo unspecified) | -1.47% (inactive)
Nn1nnc2ccccc21 | -0.959% (inactive)
CCCn1c(=O)c2[nH]c(C3CCCC3)nc2n(CCC)c1=O | 1.2% (inactive)
COc1ccc(-c2ccc(N)[n+](CCCC(=O)O)n2)cc1 | -7.32% (inactive)
COc1cc(CC(=O)O)ccc1O | 0.908% (inactive)
COc1ccc2c(c1)CCC1C2CC[C@@]2(C)C1CC[C@@H]2NCCCCCCN1C(=O)C=CC1=O (stereo partly specified) | -3.75% (inactive)
N=S(=O)(O)Cc1noc2ccccc12 | 1.78% (inactive)
Cc1cccc(C(=O)NCN2CCN(c3ccccc3C#N)CC2)c1 | -11.9% (inactive)
